Screening results from PubChem BioAssay.
In the library only some 2.7% were active in any assay of this set; here they are far more common.
RXFP1 ag – activates the human relaxin receptor RXFP1 | HEK293T-RXFP1 cAMP TR-FRET, 30 min; response scale: percent of porcine relaxin response, buffer zero | Potency, µM (titrated, usually from 57.5 µM), actives largely listed as activators | actives 0.3% (n = 370,000); active means well fitted activation curve with a large enough effect; inconclusive means small, poorly fitted or top-dose-only effect; further: nearly all actives have a fitted effect of over 60% in size
Target sequence (Q9HBX9 whole entry, looked up): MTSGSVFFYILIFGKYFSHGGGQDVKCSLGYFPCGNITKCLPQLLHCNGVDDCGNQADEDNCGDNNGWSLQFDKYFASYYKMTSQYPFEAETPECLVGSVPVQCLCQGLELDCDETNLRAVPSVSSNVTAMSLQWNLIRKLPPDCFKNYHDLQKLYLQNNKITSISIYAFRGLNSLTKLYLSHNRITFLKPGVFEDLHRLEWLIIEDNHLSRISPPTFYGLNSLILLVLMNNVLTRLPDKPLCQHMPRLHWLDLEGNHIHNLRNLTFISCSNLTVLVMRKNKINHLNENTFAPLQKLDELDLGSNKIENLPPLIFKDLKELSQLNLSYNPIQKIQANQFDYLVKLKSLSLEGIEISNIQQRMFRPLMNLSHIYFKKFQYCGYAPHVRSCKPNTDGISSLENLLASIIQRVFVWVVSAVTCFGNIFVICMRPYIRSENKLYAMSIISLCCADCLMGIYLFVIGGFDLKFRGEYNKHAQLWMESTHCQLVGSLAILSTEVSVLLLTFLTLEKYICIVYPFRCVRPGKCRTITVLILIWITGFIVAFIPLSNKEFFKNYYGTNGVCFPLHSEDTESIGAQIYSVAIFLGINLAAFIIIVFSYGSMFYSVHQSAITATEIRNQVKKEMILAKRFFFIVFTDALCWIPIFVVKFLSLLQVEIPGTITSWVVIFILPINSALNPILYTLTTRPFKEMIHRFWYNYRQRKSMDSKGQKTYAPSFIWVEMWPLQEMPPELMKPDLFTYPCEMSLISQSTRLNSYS
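Agonist response is measured as cAMP accumulation in an RXFP1-transfected HEK293T line under PDE4 inhibition. Values are scaled between buffer-only and 29 nM porcine relaxin, and EC50s come from standard Hill equation fits.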
ClpP mod – qHTS Assay for Activators of ClpP | Potency, µM (highest dose often 57.5 µM) | ATP-dependent Clp protease proteolytic subunit (Bacillus subtilis (strain 168)), P80244 | purified B. subtilis ClpP, FRET peptide cleavage, 20 min | actives 1.9% (n = 340,000); active means well fitted falling curve with a large enough effect; inconclusive means small, poorly fitted or top-dose-only effect; inactive means no such curve, though single readings can be large or run the other way; further: the source files actives as falling curves though it sought activators and does not explain the sign; nearly all actives have a fitted effect of over 65% in size
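Buffer: 100 mM Tris/HCl pH8, 100 mM KCl, 0.05% low protease BSA, 2.5% glycerol, 0.01% Tween-20. ClpP 10 microg/mL final; 20 min RT; delta FRET normalized to ADEP and DMSO controls.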
gsp antagonist – gsp mutant antagonism; gsp-mutant cells, cAMP HTRF, 30 min; Potency, µM (highest dose often 76.9 µM), actives largely listed as inhibitors; actives 0.4% (n = 340,000); calls by dose curve; cell line not stated here;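 further: intracellular cAMP measured with PDE inhibitor Ro 20-1724 present during compound exposure; nearly all actives have a fitted effect of over 65% in size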
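Cells in G418 medium, seeded 16-24 h, 37C; buffer exchange to DPBS + 1 mM CaCl2, 0.5 mM MgCl2, 0.05% BSA; cpds in DMSO + […] (300 uM stock), 30 min 37C; HTRF cAMP detection.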
RXFP1 antagonist – RXFP1 (human) relaxin receptor antagonism; AID 1259400; actives 0.59% (n = 350,000); activity change, negative = inhibition, % at 57.5 µM; Q9HBX9; HEK293-RXFP1, relaxin-stimulated cAMP HTRF, 30 min; hits give low values;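 active means activity change of -60% or lower, but not beyond a set lower limit; inconclusive means change between -60% and -40%, or beyond the set limit; inactive means change above -40%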
pAkt inh – Akt phosphorylation inhibition | Neuro2A IGF-stimulated pAkt S473 HTRF, 20 min; hits give low values | activity change, % for hits at 50 µM | actives 0.32% (n = 360,000) | AID 651550; in the data active means activity change below about -80%; inconclusive means mostly about -51% to -80%
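Single-point screen (50 µM final compound) in Neuro2A cells stimulated 20 min with 6 nM IGF at 37 deg C. After lysis, Ser473-phosphorylated Akt read by HTRF (ex 330 nm, em 615/665 nm) as the 665/615 ratio.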
gsp ag – activates gsp, the McCune-Albright syndrome mutation | gsp mutant cells, cAMP HTRF, 30 min | Potency, µM (top dose mostly 76.9 µM), usual class: activators | actives 0.13% (n = 340,000); active means well fitted activation curve with a large enough effect; inconclusive means small, poorly fitted or top-dose-only effect, or another doubt; inactive means no such curve, though single readings can be large or run the other way; cell line not stated here;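 further: phosphodiesterase inhibitor Ro 20-1724 added with compounds to block cAMP breakdown; nearly all actives have a fitted effect of over 60% in size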
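Cells stably selected in G418 were plated at 2000/well, grown 16-24 hr, then given compounds in DMSO with the PDE inhibitor […] (300 uM solution added) for 30 min at 37C; cAMP was read by HTRF.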
Hits are given with their value; - = inactive; ? = inconclusive; . = no result shown; [ ] = another dose, or the depositor's remark.

SMILES	RXFP1 ag	ClpP mod	gsp antagonist	RXFP1 antagonist	pAkt inh	gsp ag
COc1ccc(-c2[nH]c(-c3ccc(Cl)cc3)nc2SCC(=O)NCC2CCCO2)cc1 (configuration not stated)	-	25.1µM	.	-	.	.
CCN1C(=O)c2cccc3c(S(=O)(=O)N(C(=O)c4cccnc4)c4ccc(OC)cc4)ccc1c23	-	35µM	-	-	-	-
CNc1oc(-c2ccc(F)cc2)nc1S(=O)(=O)c1ccccc1	-	.	-	-	-	?
Cc1nn(C)c(C)c1-c1c(C#N)c(N)nc2c1CCCCCC2	-	1.3µM	-	-	-	-
CCCc1ncc(C(=O)O)s1	.	.	.	-	.	.
CCS(=O)(=O)Nc1ccc(-c2ccc(NS(=O)(=O)CC)c(OC)c2)cc1OC	-	11µM	-	-	-	?
CN1CC=C2C(C#N)=C(N)C(C#N)(C#N)[C@H](c3ccoc3)[C@H]2C1	-	32µM	-	-	-	?
N#Cc1c2c(c(NCc3cccnc3)n3c1nc1ccccc13)CCC2	-	31.6µM	-	-	-	-
CCc1ccccc1N(CC)C(=O)c1c(C)oc2ncnc(N3CCOCC3)c12	-	-	.	-	.	.
CCOc1ccccc1N1CCN(Cc2ccco2)CC1	-	-	-	-	-	-
Cn1c(=O)c2c(nc(N3CCCC3)n2C)n(C)c1=O	-	-	-	-	-	20µM
COc1ccc(NC(=O)CN(C)C(=O)CC2CCCC2)cc1	-	.	-	-74	-	-[15.4 µM]
Cc1c(O)ccc(C(=O)COc2ccc(F)cc2)c1O	-	-	-	-	-89.4%	-
CCNS(=O)(=O)c1ccc2c3c(cccc13)C(=O)N2	-	32µM	-	-	-	-
OC[C@@H]1CN(Cc2ccc(-c3ccccc3)cc2)C[C@H](n2cnc3c(N4CCCC4)ncnc32)O1	.	-	.	.	-	.
Cc1ccc(C)c(NC(=O)Cn2c(=O)n(Cc3ccco3)c(=O)c3oc4ccccc4c32)c1	-	31.6µM	.	-	.	.
CCOC(=O)CCSc1nc(C)c2cc(OC)ccc2n1	-	25µM	-	-	-	-
COc1cc(CC(NC(C)=O)C(=O)NC2CCN(c3nc(C)cc(C)c3C#N)CC2)cc(OC)c1 (configuration not stated)	?	?	-	-	-	-
CCOC(=O)Cn1c(-c2ccc(Cl)nc2)nc2ccccc21	-	10µM	-	-	-	-
Cc1ccc2cccc(SCC(=O)NCC#N)c2n1	-	28µM	-	-	-	-
CCOC(=O)c1[nH]c2ccc(C)cc2c1NC(=O)CN1CCCCC1	-	32µM	-[15.4 µM]	-	-	-
Cc1ccc(C)c(CC(=O)N2CCCC(c3cc(C(=O)NCc4cccnc4)no3)C2)c1 (configuration not stated)	.	-	.	.	-	.
COC(=O)c1[nH]c2ccc(C)cc2c1NC(=O)CN1CCCC(C)(C)C1	-	18µM	-	-	-	-
Nc1nc(=O)n([C@@H]2O[C@H](CO)[C@@H](O)[C@@H]2F)cc1I	.	.	.	-	.	.
Cc1sc2ncnc(N3CCC(C(=O)NCC(=O)Nc4ccc(F)c(F)c4)CC3)c2c1C	-	-	39.8µM	-	-	-
SMILES	RXFP1 ag	ClpP mod	gsp antagonist	RXFP1 antagonist	pAkt inh	gsp ag
O=[N+]([O-])c1cc([N+](=O)[O-])c2oc(-c3ccccc3)c(Br)c2c1O	-	.	-	-113.0	-	-
COCCn1c(N)c(N(Cc2ccccc2)C(=O)C2=COCCO2)c(=O)[nH]c1=O	-	-	-	-	-	-
Cc1ccc(NC(=O)c2cc3c(-c4ccccc4)nn(-c4ccccc4)c3s2)cc1	?	17.8µM	.	.	.	.
COC(=O)CSc1nnc(CSc2nc(C)cc(C)n2)n1Cc1ccco1	-	-	-	-	-97%	-
CCN(CC)C(=O)c1cccc(-c2csc(C(O)c3ccc(F)c(F)c3)n2)c1 (configuration not stated)	.	-	.	.	-	.
CC1(C)O[C@@H]2C[C@H]3[C@@H]4CCC5=CC(=O)CC[C@]5(C)[C@@]4(F)[C@@H](O)C[C@]3(C)[C@]2(C(=O)CCl)O1	-	-	-	-73.4	-	.
CCCCn1c(SCC(=O)NCc2ccc(OC)c(C(=O)O)c2)nc2cc(S(N)(=O)=O)ccc21	-	.	-	-	-	-[15.4 µM]
CC1CN(C(=O)CCC(=O)NCc2cccs2)c2ccccc2O1 (configuration not stated)	-	-	.	-	.	.
COc1ccc(-c2cc(C(=O)OCC(=O)NC3CC3)c3ccccc3n2)cc1OC	.	.	-	-	-	-
CC(=O)c1ccc(OCC(O)Cn2nnc3ccccc32)cc1 (configuration not stated)	-	-	-	-	-	-
O=C(Nc1cccnc1)c1ccc(Cl)c(S(=O)(=O)N2CCOCC2)c1	-	.	-	-	-	-[15.4 µM]
Nc1ccc2c(c1)C/C(=C/c1ccco1)C2=O	-	14µM	-	-	-	-
COC(=O)c1ccccc1S(=O)(=O)NC(=O)c1ccccc1	-	20µM	-	-	-	-
O=C1c2ccccc2NC(c2cccc(F)c2)N1Cc1ccccc1 (configuration not stated)	-	-	?	-	-	-
Cc1ccc(C)c(NC(=O)c2ccccc2NS(=O)(=O)c2cc([N+](=O)[O-])ccc2C)c1	-	-	?	-	-	?
COc1ccc(NC(=O)/C(Cl)=C(/Cl)S(=O)Cc2ccccc2)cn1 (configuration not stated)	-	-	-	-72	-	-
N#Cc1ccc(Oc2ccc(-c3cnc4ccccc4n3)cc2)cc1C#N	-	20µM	-	-	-	-[15.4 µM]
Fc1ccc(-c2nc(-c3cccs3)no2)cc1	-	-	-	-	-	-
CCc1ccc(-n2nc(C)c3c(C(=O)Nc4cccc(C(F)(F)F)c4)cc(C)nc32)cc1	-	22µM	.	-	.	.
COc1cc(NC(=O)c2c(C)oc3c2C2=NCCN2C=N3)cc(OC)c1OC	-	-	.	.	.	.
COc1ccc2c(c1)C1=NN(/C(C)=C/C(C)=O)C(c3ccc(F)cc3)C1CC2 (configuration not stated)	-	20µM	-	.	-	-
O=C(N1CCN(Cc2ccccc2)CC1)C(Cl)(Cl)Cl	-	13µM	-	-	-	-[15.4 µM]
N#CC1(NC(=O)COc2ccc3ccc(=O)oc3c2)CCCCC1	-	35µM	-	-	-	-
COc1ccc(NC2=CC(c3ccc(OC)cc3)N(c3ccc(OC)cc3)C2=O)cc1 (configuration not stated)	-	-	?	-	-	-
